From PubChem BioAssay (EPA / NIEHS)
Inconclusive results are not listed. A structure can be active in one record and inactive in another. Calls of active or inactive are those of the source. The calls were made as follows, unless noted: active = hit-call score of the fitted dose curve at least 0.9, where 1 is the maximum; inconclusive = response in the unintended direction; inactive = score below 0.9.

Legend:
TIMP1, TIMP1 (gene 7076) = assay: LTEA_HepaRG_TIMP1: Life Technologies and Expression Analysis (LTEA) Assay for TIMP1 using HepaRG (AID 2283534; active = hit-call score of the fitted dose curve at least 0.9, where 1 is the maximum; inactive = score below 0.9); details: mRNA level, 48 h; actives raise or lower the signal
Summary of the method: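 Bidirectional change in TIMP1 transcript versus 0.5% DMSO, measured by TaqMan qRT-PCR with three housekeeping genes for normalization. HepaRG human liver cells dosed 48 h in duplicate, top concentration 100 uM with half-log dilutions.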

[1] = read-out: Thyroid Hormone Responsive (THRSP), THRSP (gene 7069); assay: LTEA_HepaRG_THRSP: Life Technologies and Expression Analysis (LTEA) Assay for Thyroid Hormone Responsive (THRSP) using HepaRG (AID 2283536; active = hit-call score of the fitted dose curve at least 0.9, where 1 is the maximum; inactive = score below 0.9); details: mRNA level, 48 h; actives raise or lower the signal
Summary of the method: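 mRNA induction or loss relative to 0.5% DMSO vehicle was fitted bidirectionally across an eight-point curve whose highest exposure was 100 uM. Human HepaRG liver cells received chemicals in duplicate over 48 h before RNA extraction.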

[2] = read-out: Cellular tumor antigen p53 (Homo sapiens) (UniProt P04637); assay: LTEA_HepaRG_TP53: Life Technologies and Expression Analysis (LTEA) Assay for Tumor Protein P53 (TP53) using HepaRG (AID 2283537; active = hit-call score of the fitted dose curve at least 0.9, where 1 is the maximum; inactive = score below 0.9); details: mRNA level, 48 h; actives raise or lower the signal
Summary of the method: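 TP53 transcript measured by qRT-PCR, normalized to three housekeeping genes, after 48 h treatment of human HepaRG cultures with chemicals from 100 uM downward in half-log steps (0.5% DMSO vehicle, serum-free induction medium). Up- or down-regulation fitted against DMSO.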

[3] = read-out: UDP glucuronosyltransferase (UGT1A1), UGT1A1 (gene 54658); assay: LTEA_HepaRG_UGT1A1: Life Technologies and Expression Analysis (LTEA) Assay for UDP glucuronosyltransferase (UGT1A1) using HepaRG (AID 2283538; active = hit-call score of the fitted dose curve at least 0.9, where 1 is the maximum; inactive = score below 0.9); details: mRNA level, 48 h; actives raise or lower the signal
Summary of the method: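 Human liver HepaRG cultures receive test chemical for 48 h, up to 100 uM in 0.5% DMSO, with phenobarbital induction controls. UGT1A1 mRNA is measured by qRT-PCR and normalized to ACTB, GAPDH and POLR2A.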

[4] = read-out: X-box binding protein 1 (XBP1), XBP1 (gene 7494); assay: LTEA_HepaRG_XBP1: Life Technologies and Expression Analysis (LTEA) Assay for X-box binding protein 1 (XBP1) using HepaRG (AID 2283540; active = hit-call score of the fitted dose curve at least 0.9, where 1 is the maximum; inactive = score below 0.9); details: mRNA level, 48 h; actives raise or lower the signal
Summary of the method: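 XBP1 transcript by qRT-PCR (housekeeping-normalized: ACTB, GAPDH, POLR2A) after 48 h chemical treatment of HepaRG cells, 8-point half-log series topping at 100 uM, vehicle 0.5% DMSO. Gain and loss of signal fitted relative to DMSO.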

[5] = LTEA_HepaRG_LDH_cytotoxicity: Cytotoxicity Assessment in the Life Technologies and Expression Analysis (LTEA) Assay (AID 2283563);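 as to AC50: LDH activity released into spent culture medium as a marker of cell death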
Summary of the method: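 LDH release into culture medium read after 48 h chemical treatment of HepaRG cells. Duplicate wells, eight-point half-log series topping at 100 uM, 0.5% DMSO vehicle and baseline.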

[6] = TOX21_p53_BLA_p2_viability: Viability Assessment in the Tox21 HCT-116 p53 Agonism Beta-lactamase Assay, Phase 2 (AID 2283591);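 also: compound exposure lasted 16 h at 37 °C; actives lower the ATP signal meaning cytotoxicity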
Summary of the method: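 Cytotoxicity readout: CellTiter-Glo ATP luminescence, 30 min at room temperature, after the beta-lactamase read. Cells were HCT116 exposed 16 h at 37C to compounds pin-transferred at 217-fold dilution from DMSO stocks.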

[7] = TOX21_p53_BLA_p3_viability: Viability Assessment in the Tox21 HCT-116 p53 Agonism Beta-lactamase Assay, Phase 3 (AID 2283593);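 also: cells exposed to compound for 16 h before reading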
Summary of the method: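 Cellular ATP was quantified by CellTiter-Glo luminescence, read after 30 min at room temperature. Beforehand, HCT116 cells (4000/well) received compound 5 h post-seeding, 217-fold diluted from DMSO, then incubated 16 h at 37C.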

[8] = target: Cellular tumor antigen p53 (Homo sapiens) (UniProt P04637); assay: TOX21_p53_BLA_p5_ratio: Tox21 HCT-116 p53 Agonism Beta-lactamase Assay, Ratio, Phase 5 (AID 2283599)
Summary of the method: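 Beta-lactamase reporter ratio (blue 460 nm over green 530 nm, 405 nm excitation) after 2 h CCF4-AM loading, in HCT-116 cells exposed 16 h at 37 C to compounds pinned at 217-fold dilution. Increases relative to DMSO baseline scored.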

[9] = TOX21_p53_BLA_p5_viability: Viability Assessment in the Tox21 HCT-116 p53 Agonism Beta-lactamase Assay, Phase 5 (AID 2283600)
Summary of the method: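 After the 460/530 nm beta-lactamase measurement, the wells received an ATP-detection luciferase reagent; signal was read 30 min later at RT. Compound treatment lasted 16 h on cells pre-incubated 5 h post-seeding.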

[10] = Tanguay_ZF_120hpf_YSE_legacy: (Legacy) Oregon State University Tanguay Lab 120 Hour Post-fertilization zebrafish Assay for Yolk Sac Edema (AID 2283634);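 as to AC50: actives raise the incidence of yolk sac edema above the DMSO baseline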
Summary of the method: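 Presence or absence of yolk sac edema was recorded at 120 hpf in surviving larvae. These were wild-type Tropical 5D embryos, chorion removed at 4 hpf, held in static exposure at 28C from 6 hpf with 0.64% DMSO vehicle.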

[11] = Tanguay_ZF_120hpf_AXIS_legacy: (Legacy) Oregon State University Tanguay Lab 120 Hour Post-fertilization zebrafish Assay for Body Axis Malformation (AID 2283635);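 as to AC50: potency for an increased fraction of larvae scored with body axis malformation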
Summary of the method: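 Binary scoring of axis defects at 120 hpf under brightfield, fitted positive versus DMSO. Tropical 5D embryos, chorion removed by pronase at 4 hpf, were singly exposed in sealed, dark plates at 28C from 6 hpf; DMSO 0.64% final.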

[12] = Tanguay_ZF_120hpf_EYE_legacy: (Legacy) Oregon State University Tanguay Lab 120 Hour Post-fertilization zebrafish Assay for Eye Malformation (AID 2283636)
Summary of the method: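 Read-out is binary presence or absence of eye malformation, scored by brightfield microscopy at 120 hpf. Single larvae were exposed from 6 hpf in embryo medium containing 0.64% DMSO, with DMSO as baseline.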

[13] = target: Cellular tumor antigen p53 (Homo sapiens) (UniProt P04637); assay: TOX21_p53_BLA_p2_ratio: Tox21 HCT-116 p53 Agonism Beta-lactamase Assay, Ratio, Phase 2 (AID 2283592)
Summary of the method: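 Gain-of-signal p53 agonism was scored from the beta-lactamase FRET ratio (460/530 nm, 405 nm excitation) in HCT116 cells treated 16 h at 37C, 5% CO2, with DMSO serving as negative control and baseline.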

[14] = target: Cellular tumor antigen p53 (Homo sapiens) (UniProt P04637); assay: TOX21_p53_BLA_p4_ratio: Tox21 HCT-116 p53 Agonism Beta-lactamase Assay, Ratio, Phase 4 (AID 2283601)
Summary of the method: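 Signal is the blue/green (460nm/530nm) ratio of cleaved versus uncleaved CCF4-AM substrate, read after 2 h substrate loading. Cells were HCT116 carrying the p53-responsive beta-lactamase reporter, dosed 16 h at 37C, 5% CO2; CellTiter-Glo measured in parallel.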

[15] = target: Cellular tumor antigen p53 (Homo sapiens) (UniProt P04637); assay: TOX21_p53_BLA_p3_ratio: Tox21 HCT-116 p53 Agonism Beta-lactamase Assay, Ratio, Phase 3 (AID 2283596)
Summary of the method: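 HCT116 p53-bla cells (4000/well) given compound in DMSO (217-fold dilution) after 5 h, incubated 16 h at 37C. CCF4-AM substrate 2 h at room temperature; 460/530 nm emission ratio, gain fitted against DMSO.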

[16] = Tanguay_ZF_120hpf_MORT_legacy: (Legacy) Oregon State University Tanguay Lab 120 Hour Post-fertilization zebrafish Assay for Mortality (AID 2283633)
Summary of the method: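 Static waterborne exposure from 6 to 120 hpf at 28C of single dechorionated wild-type (5D) embryos per well, 0.64% DMSO final. Death recorded present/absent by brightfield at 24 and 120 hpf.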

[17] = TOX21_p53_BLA_p4_viability: Viability Assessment in the Tox21 HCT-116 p53 Agonism Beta-lactamase Assay, Phase 4 (AID 2283597);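 also: hits lower the luminescence signal meaning cytotoxicity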
Summary of the method: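 Following a 16 h exposure at 37C, the treated HCT116 wells were first read for the FRET ratio. They were then lysed with CellTiter-Glo, and ATP luminescence was recorded after 30 min at room temperature.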

Measured: AC50

Sequence of Cellular tumor antigen p53 (Homo sapiens) (P04637 whole entry, looked up): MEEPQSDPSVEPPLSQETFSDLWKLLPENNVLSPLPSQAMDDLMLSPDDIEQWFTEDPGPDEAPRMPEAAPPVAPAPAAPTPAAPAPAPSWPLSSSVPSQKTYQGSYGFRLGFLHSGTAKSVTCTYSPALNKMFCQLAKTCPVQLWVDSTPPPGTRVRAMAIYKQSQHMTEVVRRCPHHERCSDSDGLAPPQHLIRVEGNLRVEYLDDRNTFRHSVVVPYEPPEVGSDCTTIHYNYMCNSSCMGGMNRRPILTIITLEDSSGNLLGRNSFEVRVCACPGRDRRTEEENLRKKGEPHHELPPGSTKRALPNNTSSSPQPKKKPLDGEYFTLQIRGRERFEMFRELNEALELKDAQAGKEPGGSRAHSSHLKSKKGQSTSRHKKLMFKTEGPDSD

CCCC1COC(Cn2cncn2)(c2ccc(Cl)cc2Cl)O1 (centres undefined)
inactive: TIMP1, TIMP1 (gene 7076) | [4] | [6] | [7] | [8] | [9] | [11]
active: [1] 7.44 µM | [2] 34.3 µM | [3] 35.8 µM | [5] 32 µM | [10] 33.9 µM | [12] 26.9 µM

COc1nc(C)nc(NC(=O)NS(=O)(=O)c2ccccc2Cl)n1
inactive: [6] | [13] | [9]

CCOC(=O)C(Cl)Cc1cc(-n2nc(C)n(C(F)F)c2=O)c(F)cc1Cl (centres undefined)
active: [3] 38.2 µM | [10] 1.27 µM | [11] 4.23 µM | [12] 1.7 µM
inactive: TIMP1, TIMP1 (gene 7076) | [1] | [2] | [4] | [5] | [13] | [9] | [14]

C=CCC1=C(C)C(OC(=O)C2C(C=C(C)C)C2(C)C)CC1=O (centres undefined)
active: [7] 65.3 µM
not listed: [13] | [14] | [16] | [17]
inactive: all other assays above

OC(c1ccc(Cl)cc1)(c1cncnc1)c1ccccc1Cl (centres undefined)
active: TIMP1, TIMP1 (gene 7076) 50 µM | [1] 86.4 µM | [2] 70.7 µM | [3] 91.1 µM | [5] 70.1 µM
not listed: [13] | [14] | [15] | [16] | [17]
inactive: all other assays above

O=C(O)COc1nc(Cl)c(Cl)cc1Cl
not listed: [13] | [15] | [17]
inactive: all other assays above

CC(Oc1ccc(Cl)cc1Cl)C(=O)O (centres undefined)
not listed: [13] | [14] | [15] | [16] | [17]
inactive: all other assays above

COC(=O)C=C(C)OP(=O)(OC)OC
not listed: [6] | [7] | [13] | [14] | [15] | [16] | [17]
inactive: all other assays above

COc1ccc(C(c2ccc(OC)cc2)C(Cl)(Cl)Cl)cc1
active: [1] 81.7 µM | [2] 66.7 µM | [3] 12 µM | [5] 83.4 µM
not listed: [13] | [14] | [16] | [17]
inactive: all other assays above

CCCCOC(=O)c1ccccc1C(=O)OCCCC
not listed: [6] | [9] | [13] | [14] | [15] | [16] | [17]
inactive: all other assays above

CN(C)C(=S)SSC(=S)N(C)C
active: [8] 77 µM
inactive: TIMP1, TIMP1 (gene 7076) | [1] | [2] | [3] | [4] | [5] | [6] | [7] | [17] | [8] | [9] | [10] | [11] | [12]

N#Cc1nn(-c2c(Cl)cc(C(F)(F)F)cc2Cl)c(N)c1S(=O)C(F)(F)F (centres undefined)
active: TIMP1, TIMP1 (gene 7076) 66.7 µM | [1] 27.3 µM | [2] 32 µM | [3] 37.6 µM | [4] 68.6 µM | [5] 34.2 µM | [10] 0.0235 µM | [11] 4.62 µM
inactive: [6] | [7] | [8] | [9] | [16] | [12]

CNC(=S)S
not listed: [9] | [13] | [14] | [15] | [16] | [17]
inactive: all other assays above

CCNc1nc(Cl)nc(NC(C)C)n1
active: [3] 18.1 µM
inactive: TIMP1, TIMP1 (gene 7076) | [1] | [2] | [4] | [5] | [10] | [11] | [12]
